Reference: the supplement of paper PMC10849652
About 8,800 targets were measured; listed, in parts, are those with a hit and a random draw of the rest. About 0.5% of all pairs of compound and target were hits. Unmarked numbers belong to inactive results.

Legend:
Test in all cases: log2 fold change, soluble protein after heating vs DMSO (PISA); higher = thermal stabilisation; K562 lysate, 10 uM; active = over 0.2 and 3.5 SD of the protein, either way, in both replicates (recomputed)
nilotinib = compound: Cc1cn(-c2cc(NC(=O)c3ccc(C)c(Nc4nccc(-c5cccnc5)n4)c3)cc(C(F)(F)F)c2)cn1 [nilotinib]
Summary of the method: (§1)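 Following dounce homogenisation of K562 pellets in PBS pH 7.4 with 1 mM MgCl2, crude extract at 1 mg/mL protein was incubated for 30 min with 10 μM compound. Aliquots were then heated for 3 min over 48°C-58°C and pooled, NP-40 was added to 0.5% at 4°C, and soluble protein was recovered as the supernatant at 21,000xg for 90 min. Channel-sum-equalised TMTpro 16plex LC-MS/MS quantified this protein. Each value, from duplicates, is a log-two fold change in thermal stability relative to solvent controls.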

[1] = compound: Cc1nc(Nc2n[nH]c3c2CN(C(=O)N[C@H](CN(C)C)c2ccccc2)C3(C)C)c2sccc2n1
Summary of the method: as §1

dasatinib = compound: Cc1nc(Nc2ncc(C(=O)Nc3c(C)cccc3Cl)s2)cc(N2CCN(CCO)CC2)n1 [dasatinib]
Summary of the method: as §1

[2] = compound: Cc1ncc(-c2ccnc(Nc3ccc(S(C)(=O)=O)cc3)n2)n1C(C)C
Summary of the method: as §1

[3] = compound: Cn1cc(-c2ccc3c(c2)CCN3C(=O)Cc2cccc(C(F)(F)F)c2)c2c(N)ncnc21
Summary of the method: as §1

quisinostat = compound: Cn1cc(CNCC2CCN(c3ncc(C(=O)NO)cn3)CC2)c2ccccc21 [quisinostat]
Summary of the method: as §1

tipifarnib = compound: Cn1cncc1[C@@](N)(c1ccc(Cl)cc1)c1ccc2c(c1)c(-c1cccc(Cl)c1)cc(=O)n2C [tipifarnib]
Summary of the method: as §1

[4] = compound: NC(=O)Nc1cc(-c2cccc(F)c2)sc1C(=O)N[C@H]1CCCNC1
Summary of the method: as §1

[5] = compound: NC(=O)c1cnc(N[C@@H]2CCCC[C@@H]2N)nc1Nc1cccc(-n2nccn2)c1
Summary of the method: as §1

[6] = compound: NC1(c2ccc(-c3nc4ccn5c(=O)[nH]nc5c4cc3-c3ccccc3)cc2)CCC1
Summary of the method: as §1

[7] = compound: NCC(=O)Nc1ccc(-n2nc(C(F)(F)F)cc2-c2ccc3c(ccc4ccccc43)c2)cc1
Summary of the method: as §1

vorinostat = compound: O=C(CCCCCCC(=O)Nc1ccccc1)NO [vorinostat]
Summary of the method: as §1

silmitasertib = compound: O=C(O)c1ccc2c(c1)nc(Nc1cccc(Cl)c1)c1ccncc12 [silmitasertib]
Summary of the method: as §1

[8] = compound: O=C1NC(=O)C(c2cnc3ccccn23)=C1c1cn2c3c(cc(F)cc13)CN(C(=O)N1CCCCC1)CC2
Summary of the method: as §1

entospletinib = compound: c1cn2cc(-c3ccc4cn[nH]c4c3)nc(Nc3ccc(N4CCOCC4)cc3)c2n1 [entospletinib]
Summary of the method: as §1

Chain of UniProt Q9UHD1 (Q9UHD1 whole entry, looked up): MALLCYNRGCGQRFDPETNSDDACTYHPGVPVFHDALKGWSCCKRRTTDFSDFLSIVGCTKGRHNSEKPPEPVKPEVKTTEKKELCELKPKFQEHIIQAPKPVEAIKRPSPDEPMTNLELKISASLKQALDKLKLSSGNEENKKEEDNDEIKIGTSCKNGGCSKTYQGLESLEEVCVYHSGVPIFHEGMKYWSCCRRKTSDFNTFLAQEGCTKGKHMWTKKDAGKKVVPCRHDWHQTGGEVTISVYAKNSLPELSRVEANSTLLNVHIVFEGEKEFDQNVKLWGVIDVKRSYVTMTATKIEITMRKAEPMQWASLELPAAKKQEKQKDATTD
Chain of UniProt P53355 (P53355 whole entry, looked up): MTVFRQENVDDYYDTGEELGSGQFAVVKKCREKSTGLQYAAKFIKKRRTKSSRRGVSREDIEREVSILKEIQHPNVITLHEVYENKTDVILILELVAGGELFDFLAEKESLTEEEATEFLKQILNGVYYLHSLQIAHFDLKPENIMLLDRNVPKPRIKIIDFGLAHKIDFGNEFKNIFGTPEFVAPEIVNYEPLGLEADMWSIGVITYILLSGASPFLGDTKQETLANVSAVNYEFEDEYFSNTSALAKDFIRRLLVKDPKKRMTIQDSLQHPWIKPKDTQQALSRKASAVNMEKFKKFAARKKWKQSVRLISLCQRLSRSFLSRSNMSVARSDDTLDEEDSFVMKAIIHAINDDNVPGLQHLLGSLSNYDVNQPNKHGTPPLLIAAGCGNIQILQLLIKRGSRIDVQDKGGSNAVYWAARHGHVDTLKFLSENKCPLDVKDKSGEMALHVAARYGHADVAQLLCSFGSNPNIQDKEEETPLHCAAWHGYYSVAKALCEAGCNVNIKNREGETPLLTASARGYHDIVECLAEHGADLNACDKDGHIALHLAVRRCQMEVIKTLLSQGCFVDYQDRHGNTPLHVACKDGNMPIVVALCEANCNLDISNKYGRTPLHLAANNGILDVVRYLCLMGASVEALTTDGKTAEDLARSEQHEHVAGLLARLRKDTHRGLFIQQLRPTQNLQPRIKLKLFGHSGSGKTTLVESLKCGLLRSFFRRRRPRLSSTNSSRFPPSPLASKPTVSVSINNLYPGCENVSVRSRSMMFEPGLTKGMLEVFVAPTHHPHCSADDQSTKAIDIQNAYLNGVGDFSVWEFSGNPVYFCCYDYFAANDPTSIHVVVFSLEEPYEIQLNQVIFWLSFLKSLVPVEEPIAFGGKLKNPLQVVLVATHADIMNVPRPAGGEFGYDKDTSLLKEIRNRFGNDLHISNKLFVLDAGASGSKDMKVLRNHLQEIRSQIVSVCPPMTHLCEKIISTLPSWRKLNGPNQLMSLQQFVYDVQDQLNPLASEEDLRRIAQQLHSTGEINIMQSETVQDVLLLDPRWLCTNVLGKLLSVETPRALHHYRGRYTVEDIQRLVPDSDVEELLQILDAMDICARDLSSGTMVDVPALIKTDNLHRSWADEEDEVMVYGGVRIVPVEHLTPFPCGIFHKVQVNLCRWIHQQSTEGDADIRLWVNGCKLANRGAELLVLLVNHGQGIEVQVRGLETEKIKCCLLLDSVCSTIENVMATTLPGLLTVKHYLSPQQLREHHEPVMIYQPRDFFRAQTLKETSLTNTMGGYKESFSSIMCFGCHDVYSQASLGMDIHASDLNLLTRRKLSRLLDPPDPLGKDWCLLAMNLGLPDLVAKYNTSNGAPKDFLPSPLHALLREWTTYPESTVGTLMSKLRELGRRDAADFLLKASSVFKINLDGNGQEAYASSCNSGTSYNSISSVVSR
Chain of UniProt O75122 (O75122 whole entry, looked up): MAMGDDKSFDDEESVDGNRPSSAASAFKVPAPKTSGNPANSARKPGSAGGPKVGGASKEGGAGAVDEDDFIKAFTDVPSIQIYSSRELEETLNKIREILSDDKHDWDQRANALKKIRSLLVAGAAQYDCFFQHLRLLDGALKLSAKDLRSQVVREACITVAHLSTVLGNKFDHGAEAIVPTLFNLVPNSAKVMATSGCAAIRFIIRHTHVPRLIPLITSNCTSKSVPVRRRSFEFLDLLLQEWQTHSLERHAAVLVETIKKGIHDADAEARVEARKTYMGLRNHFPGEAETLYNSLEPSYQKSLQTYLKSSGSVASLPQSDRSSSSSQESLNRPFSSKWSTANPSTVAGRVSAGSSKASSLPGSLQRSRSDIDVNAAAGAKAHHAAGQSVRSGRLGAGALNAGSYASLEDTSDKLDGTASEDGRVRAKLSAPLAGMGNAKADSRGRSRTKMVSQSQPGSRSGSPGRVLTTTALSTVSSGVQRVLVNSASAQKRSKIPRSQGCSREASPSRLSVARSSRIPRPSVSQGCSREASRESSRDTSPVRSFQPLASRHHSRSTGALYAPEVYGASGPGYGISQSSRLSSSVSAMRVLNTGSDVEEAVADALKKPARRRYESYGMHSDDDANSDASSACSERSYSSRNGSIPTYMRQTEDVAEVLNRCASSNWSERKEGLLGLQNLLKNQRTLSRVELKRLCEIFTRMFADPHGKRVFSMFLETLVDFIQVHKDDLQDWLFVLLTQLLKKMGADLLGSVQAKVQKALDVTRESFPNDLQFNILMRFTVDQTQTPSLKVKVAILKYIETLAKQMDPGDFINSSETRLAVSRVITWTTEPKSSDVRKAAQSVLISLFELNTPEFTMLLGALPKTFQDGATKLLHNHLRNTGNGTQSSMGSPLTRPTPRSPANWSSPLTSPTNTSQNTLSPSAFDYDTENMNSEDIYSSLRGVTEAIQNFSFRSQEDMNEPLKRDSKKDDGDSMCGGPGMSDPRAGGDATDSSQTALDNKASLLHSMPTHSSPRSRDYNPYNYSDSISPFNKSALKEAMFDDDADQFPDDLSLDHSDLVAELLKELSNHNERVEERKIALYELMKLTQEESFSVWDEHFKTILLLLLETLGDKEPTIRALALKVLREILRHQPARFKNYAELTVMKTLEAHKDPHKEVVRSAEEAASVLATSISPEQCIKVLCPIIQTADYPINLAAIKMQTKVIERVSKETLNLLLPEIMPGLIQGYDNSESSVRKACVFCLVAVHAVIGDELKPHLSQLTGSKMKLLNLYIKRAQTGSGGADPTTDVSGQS
Chain of UniProt P48729 (P48729 whole entry, looked up): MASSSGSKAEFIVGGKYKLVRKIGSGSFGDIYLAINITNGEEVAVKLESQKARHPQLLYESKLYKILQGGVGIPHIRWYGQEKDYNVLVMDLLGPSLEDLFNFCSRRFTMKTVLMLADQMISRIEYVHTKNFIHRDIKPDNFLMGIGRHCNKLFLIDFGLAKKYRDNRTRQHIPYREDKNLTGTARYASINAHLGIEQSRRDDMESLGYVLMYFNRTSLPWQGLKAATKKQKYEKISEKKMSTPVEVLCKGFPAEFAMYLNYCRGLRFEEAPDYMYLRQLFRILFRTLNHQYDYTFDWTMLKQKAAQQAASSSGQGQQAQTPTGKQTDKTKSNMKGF
Chain of UniProt Q9HCG8 (Q9HCG8 whole entry, looked up): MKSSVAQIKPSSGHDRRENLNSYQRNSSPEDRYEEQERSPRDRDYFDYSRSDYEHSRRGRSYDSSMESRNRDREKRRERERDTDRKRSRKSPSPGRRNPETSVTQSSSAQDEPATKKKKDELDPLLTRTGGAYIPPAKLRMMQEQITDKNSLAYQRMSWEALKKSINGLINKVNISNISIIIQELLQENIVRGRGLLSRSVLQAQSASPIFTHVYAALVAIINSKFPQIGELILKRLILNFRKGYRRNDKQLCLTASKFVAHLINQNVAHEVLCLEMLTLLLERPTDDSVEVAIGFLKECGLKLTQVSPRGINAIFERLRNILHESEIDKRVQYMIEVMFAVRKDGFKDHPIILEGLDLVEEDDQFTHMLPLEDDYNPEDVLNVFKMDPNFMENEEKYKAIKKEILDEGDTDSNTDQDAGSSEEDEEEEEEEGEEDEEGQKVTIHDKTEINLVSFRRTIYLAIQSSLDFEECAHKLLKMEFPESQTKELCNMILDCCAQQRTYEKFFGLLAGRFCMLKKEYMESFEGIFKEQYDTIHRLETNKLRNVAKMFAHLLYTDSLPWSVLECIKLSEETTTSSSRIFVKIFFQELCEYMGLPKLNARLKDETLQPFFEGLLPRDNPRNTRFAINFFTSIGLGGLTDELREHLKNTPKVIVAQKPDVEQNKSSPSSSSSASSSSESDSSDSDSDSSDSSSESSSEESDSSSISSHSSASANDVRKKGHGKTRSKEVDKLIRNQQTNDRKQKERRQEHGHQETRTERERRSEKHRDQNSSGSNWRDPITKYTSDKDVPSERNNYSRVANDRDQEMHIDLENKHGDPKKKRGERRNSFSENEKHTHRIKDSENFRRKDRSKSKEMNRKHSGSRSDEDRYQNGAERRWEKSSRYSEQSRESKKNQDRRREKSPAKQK
Chain of UniProt Q8WYA6 (Q8WYA6 whole entry, looked up): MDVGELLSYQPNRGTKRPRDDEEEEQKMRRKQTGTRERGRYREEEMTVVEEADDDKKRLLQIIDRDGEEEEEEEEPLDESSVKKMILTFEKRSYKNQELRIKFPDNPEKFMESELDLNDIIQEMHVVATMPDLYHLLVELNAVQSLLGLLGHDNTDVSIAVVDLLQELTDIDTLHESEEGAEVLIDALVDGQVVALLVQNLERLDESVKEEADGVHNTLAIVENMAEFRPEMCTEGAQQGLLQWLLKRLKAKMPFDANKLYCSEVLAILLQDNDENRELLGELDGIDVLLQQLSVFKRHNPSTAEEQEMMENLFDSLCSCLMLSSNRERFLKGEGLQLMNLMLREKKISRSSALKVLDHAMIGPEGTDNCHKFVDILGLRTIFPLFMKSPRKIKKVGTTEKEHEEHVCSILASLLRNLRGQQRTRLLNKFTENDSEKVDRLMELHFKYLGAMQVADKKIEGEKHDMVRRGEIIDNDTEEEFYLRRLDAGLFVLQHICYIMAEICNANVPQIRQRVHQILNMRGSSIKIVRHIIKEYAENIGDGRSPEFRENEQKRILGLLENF
Chain of UniProt Q8WUH1 (Q8WUH1 whole entry, looked up): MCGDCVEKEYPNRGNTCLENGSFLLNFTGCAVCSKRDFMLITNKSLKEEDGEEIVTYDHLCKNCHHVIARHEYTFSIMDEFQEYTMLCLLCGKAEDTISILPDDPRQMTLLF

Target	log2 fold change (nilotinib)	log2 fold change [1]	log2 fold change (dasatinib)	log2 fold change [2]	log2 fold change [3]	log2 fold change (quisinostat)	log2 fold change (tipifarnib)	log2 fold change [4]	log2 fold change [5]	log2 fold change [6]	log2 fold change [7]	log2 fold change (vorinostat)	log2 fold change (silmitasertib)	log2 fold change [8]	log2 fold change (entospletinib)
CHURC1 isoform 2 (UniProt Q8WUH1)	0.055	-0.029	0.016	-0.09	-0.001	-0.074	0.027	0.018	-0.041	-0.083	-0.048	0.285 (active)	-0.039	-0.043	-0.128
CSNK2A2 (UniProt P19784)	-0.031	0.195	-0.039	0.254	-0.004	0.001	-0.014	0.094	0.018	-0.003	0.383	-0.105	0.879 (active)	-0.008	0.466
DCTN1 (UniProt Q14203)	0.008	-0.005	-0.025	0.012	0.017	0.001	-0.001	0.011	0.009	-0.007	0.011	-0.261 (active)	-0.003	0.012	0.001
COG5 isoform 2 (UniProt Q9UP83)	-0.023	0.057	-0.153	-0.003	0.037	-0.031	-0.019	0.043	-0.081	-0.12	-0.005	-0.342 (active)	0.073	-0.029	0.038
CHORDC1 (UniProt Q9UHD1)	0.024	-0.003	0.016	0.034	0.008	0.018	0.021	-0.015	0	-0.005	0.001	-0.014	-0.019	-0.009	0
CSPP1 (UniProt Q1MSJ5)	-0.105	-0.014	0.046	0.011	-0.062	0.026	0.078	0.015	-0.227	0.011	0.122	0.085	-0.027	0.043	0.003
DAPK1 isoform 3 (UniProt P53355)	-0.061	0.017	-0.052	-0.146	-0.049	-0.135	0.056	0.812 (active)	-0.103	-0.075	0.09	-0.477	0.833 (active)	0.004	–
CHML (UniProt P26374)	-0.001	0.013	0.035	-0.011	-0.001	0	-0.031	-0.015	-0.008	0.002	0.029	-0.286 (active)	0.003	-0.022	0.006
CWC22 (UniProt Q9HCG8)	0.043	0.017	-0.015	0.002	0.02	0.015	0	0.011	0.023	-0.011	-0.012	-0.156	0.032	-0.016	0.015
CSNK1A1 (UniProt P48729)	-0.04	0.045	0.088	0.123	-0.039	-0.04	-0.019	0.197	0.018	-0.07	0.001	-0.276 (active)	0.088	-0.044	0.017
COX20 isoform 2 (UniProt Q5RI15)	0.051	-0.023	0.07	-0.024	0.013	-0.017	0.117	-0.026	-0.058	-0.03	-0.016	-0.079	0.011	-0.037	0.026
CUX1 isoform 3 (UniProt P39880)	-0.029	0.026	-0.04	0.012	0.006	-0.02	-0.057	0.006	0.03	-0.015	0.008	0.005	0.025	-0.022	-0.014
CNST (UniProt Q6PJW8)	0.125	0.029	0.023	-0.123	0	-0.005	0.054	-0.002	0	0.041	0.051	0.056	-0.028	-0.067	-0.024
DES (UniProt P17661)	0.009	-0.04	-0.024	0.004	-0.057	-0.162	-0.008	0	0.041	0.034	0.108	0.097	0.03	0.05	0.027
CPT1A (UniProt P50416)	-0.012	0.049	0.015	-0.022	0.008	0.308 (active)	0.056	-0.09	-0.028	-0.038	-0.033	0.406 (active)	-0.001	-0.002	-0.06
DDX54 isoform 2 (UniProt Q8TDD1)	0.047	-0.035	0.002	0.019	0.089	0.042	-0.023	0.021	0.001	0.011	0.131	0.066	-0.006	-0.008	-0.009
CMIP (UniProt Q8IY22)	-0.034	0.023	-0.063	0.016	0.008	-0.052	-0.045	0.075	-0.008	-0.036	-0.101	-0.541 (active)	0.018	0.021	-0.052
CTNNBL1 (UniProt Q8WYA6)	-0.034	0.02	0.025	-0.013	-0.065	-0.008	-0.019	0.02	0.011	-0.138	-0.026	-0.046	-0.044	-0.025	-0.011
CRABP2 (UniProt P29373)	-0.063	-0.125	0.076	-0.066	0.006	-0.004	0.061	-0.049	-0.036	-0.02	0.169	0.18	-0.05	0.007	-0.209
DENND1B (UniProt Q6P3S1)	0.042	-0.073	0.073	-0.05	-0.09	-0.16	0.017	0.211	0.2	0.209	-0.063	-1.3 (active)	0.28	-0.076	–
CLASP2 isoform 3 (UniProt O75122)	0.013	-0.004	-0.024	0.02	0.021	-0.042	-0.063	-0.07	-0.007	0.032	0.035	-0.329 (active)	-0.033	-0.02	0.005
